USP17 block: inhibitors of human USP17 deubiquitinase | 47,000 tested, 6.5% active | purified USP17, Ub-rhodamine cleavage fluorescence, 3 h | AID 1645855 | A8MUK1 | inhibition, % at 50 µM
USP8 inh: blocks human USP8 ubiquitin-rhodamine cleavage. P40818. purified USP8, Ub-rhodamine cleavage fluorescence, 30 min. inhibition, % at 20 µM. 47,000 tested, 4.2% active. AID 1645853
USP10 block: inhibitors of human USP10 deubiquitinase; inhibition, % at 20 µM; purified USP10, Ub-rhodamine fluorescence, 60 min; Q14694; 47,000 tested, 1.1% active
USP30 block: inhibitors of human USP30 deubiquitinase | Q70CQ3 | purified USP30, Ub-rhodamine cleavage fluorescence | inhibition, % at 25 µM | 47,000 tested, 5.3% active | AID 1645860
USP28 inh: human USP28 deubiquitinase inhibition. Q96RU2. purified USP28, Ub-rhodamine cleavage fluorescence, 30 min. inhibition, % at 25 µM. 47,000 tested, 3% active. AID 1645857
Active calls of the source: *; i = inactive. Rows were chosen to be rich in hits. Some 14% of all compounds tested hit in one or more screens of this group. Rule as the data show it: active = inhibition above about 30%; inactive = the rest.

SMILES	USP17 block	USP8 inh	USP10 block	USP30 block	USP28 inh
O=C(Cc1ccccc1)N1CCc2nc(C(=O)N3CCOCC3)sc2CC1	15	23	0	19	6
Cn1cc(S(=O)(=O)N2CCCCCC2)cc1C(=O)Nc1ccc(F)cc1	50*	11	8	15	3
COc1cc2ncc(S(=O)(=O)c3ccc(C)cc3)c(Nc3ccc(F)cc3)c2cc1OC	-31	-185	7	-6	47*
O=C(Cn1cncc(-c2nc(-c3ccccc3)cs2)c1=O)NC1CCCC1	67*	21	2	49*	36*
COc1ccc(-c2nc(CNS(=O)(=O)c3ccc(OC)c(C)c3)cs2)cc1	38*	3	6	24	6
COc1ccc(C2CC(=O)Nc3n[nH]c(-c4ccccc4)c32)c(OC)c1 (centres undefined)	41*	-25	5	44*	10
CCc1ccccc1NC(=O)CC1C(=O)N(Cc2cccnc2)c2nc3ccccc3n21 (centres undefined)	0	0	-2	-5	-8
Cc1ccc(C)c(Cn2nnc3c(=O)[nH]c(C4CCN(S(=O)(=O)c5ccc(S(=O)(=O)NC6CCCCC6)cc5)CC4)nc32)c1	1	-120	20	16	23
Cc1cc(N2CCN(c3ncccn3)CC2)nc2ccc(NC(=O)Cn3nc([N+](=O)[O-])c(Br)c3C)cc12	64*	30	33*	68*	42*
CCCCC(=O)Nc1cc(=O)[nH]c2nc(Cc3ccccc3)nn12	5	1	4	0	-3
Cc1noc(C)c1S(=O)(=O)N1CCN(Cc2ccncc2)CC1	-20	-342	-8	-28	-15
C[C@H](NC(=O)C1(c2ccccc2)CCN(C(=O)[C@@H]2CCCN2C(=O)OC(C)(C)C)CC1)C(=O)O	22	19	1	-70	12
Cc1ccc(-c2nc(CNC(=O)C(C)Oc3ccccc3F)cs2)cc1 (centres undefined)	7	5	7	46*	9
CC(=O)NCC(=O)N1CCN(c2nc(-c3cccnc3)nc3ccccc23)CC1	-19	-57	-1	-19	-10
Cc1ccc(-c2nc3c(c(=O)c4ccccc4n3C)c(=O)n2C2CCCCC2)cc1	-26	18	6	-145	-31
Cc1ccc(-c2nc(NC(=O)COc3cc(C)cc(C)c3)no2)cc1	1	3	11	0	-9
O=C(Cn1cc(-c2nc(C3CC3)no2)ccc1=O)Nc1ccccc1F	13	7	5	8	2
CCOC(=O)c1cnc2c(cnn2C)c1NCc1cccc(C(F)(F)F)c1	15	37*	14	41*	11
Cc1ccc(NC(=O)CSc2nnc(Cc3cccc4ccccc34)n2C)c(C)c1	39*	-33	-3	27	49*
COc1ccc(NC(=O)CCCSc2nc3ccccc3[nH]2)cc1OC	-2	1	-3	-8	6
CC(=O)N1CCCC(Cc2cc(-c3ccccc3F)no2)(C(=O)O)C1 (centres undefined)	-27	-26	-3	-79	-15
O=C1c2c(O)ccc(O)c2C2(Oc3cccc4cccc(c34)O2)C2OC12 (centres undefined)	97*	39*	14	89*	72*
COc1ccc([C@H]2[C@H](C(=O)c3cccs3)N3c4ccccc4C=CC3C23C(=O)c2ccccc2C3=O)c(OC)c1 (some centres undefined)	-159	-237	-3	i	-232
CC(=O)Nc1ccc(-c2nc(Cn3cc(C)cn3)c(C)o2)cc1	-9	9	-2	-40	33*
Cc1nn(-c2ccccc2)c(C)c1C(=O)OCC(=O)Nc1cccc(C#N)c1	8	19	0	5	66*
SMILES	USP17 block	USP8 inh	USP10 block	USP30 block	USP28 inh
CNc1nc2c(c(=O)n1-c1ccccc1)CCN(C(=O)c1ccc(C)cc1)C2	-16	-5	-1	-9	-13
COc1ccc2[nH]c3c(N4CCN(c5ccccc5F)CC4)ncnc3c2c1	41*	16	0	10	7
CC1CCN(Cc2nnc(-c3cn(CC(=O)NC4CCCCC4)c4ccccc34)o2)CC1	35*	8	9	60*	5
CCN1CCc2nc(-c3ccc(F)cc3)n(CC(=O)N(CC)c3ccccc3)c(=O)c2C1	-6	48*	-3	-101	-26
COc1ccc(C(=O)Nc2n[nH]c(C)c2-c2cccc(C)c2)c(OC)c1	23	14	9	72*	34*
COCCCNC(=O)COc1c(-c2ccc(OC)cc2)oc2ccccc2c1=O	23	29	-1	49*	18
COc1cccc(NC(=O)Cc2sc(Nc3cc(C)cc(C)c3)nc2O)c1	62*	22	18	0	4
Cc1cccc(C(=O)N2CCc3cc(-c4nc(NC(=O)CN5CCc6ccccc6C5)sc4C)ccc32)c1	66*	79*	3	12	20
COc1ccc(C(C)NC(=O)c2cc(NC(C)=O)cc3nc(C)ccc23)cc1 (centres undefined)	17	58*	-6	-73	-9
COc1ccc(S(=O)(=O)Nc2ccc(Nc3ccc(-n4cccn4)nn3)cc2)cc1	47*	-33	7	62*	12
O=S(=O)(c1ccccc1)N1CCC2(CC1)NCCN=C2NCc1cc(F)cc(F)c1	10	16	5	33*	17
O=C(NC1CCCC1)N1CCN(c2ncccc2-c2nnc(C3CC3)o2)CC1	2	1	0	1	-6
O=c1ccc(-c2nc(-c3ccc4c(c3)OCO4)no2)cn1Cc1cc(=O)n2ccccc2n1	6	6	-4	3	3
CN1CCN(C(=O)c2cn(-c3ccc(-c4nc(C(C)(C)C)no4)cn3)cn2)CC1	-9	-2	-1	-8	-2
COc1ccc(NC(=O)Cn2c(=O)n(C3CCCCC3)c(=O)c3ccccc32)cc1	9	12	6	22	12
COc1ccc(-c2cc3c(=O)n(CC(=O)NCc4ccccc4)ncn3n2)cc1	25	-31	22	43*	15
COC(=O)c1cc2c(ccn2C)n1CC(=O)N(C1CCCCC1)C1CCCCC1	-29	49*	-5	-301	-80
COc1ccccc1S(=O)(=O)N1CC(c2nc3ccccc3[nH]2)C1	-8	2	4	17	8
Cn1cnc(C(=O)N2CCC(c3ccnc(Nc4ccccn4)c3)CC2)c1	-18	-124	-4	-11	0
